# Assay results published in PMC4336329 (PLoS ONE, 2015).
# About 14,000 (4.5%) of roughly 310,000 compounds showed an effect of 50% or more. The effect is printed as a negative number. The list comes from a sample in which strong results are over-represented; it also holds similar structures and randomly drawn compounds.
# Biological target: human ether-à-go-go-related gene (hERG) potassium channel (human, UniProt Q12809)
# Assay: primary screen, population patch clamp on CHO cells stably expressing hERG; higher = less effect of the substance
# 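Note: peak tail current of the secondary pulse compared with the same well before compound.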
# Sequence of human ether-à-go-go-related gene (hERG) potassium channel (Q12809 whole entry, looked up): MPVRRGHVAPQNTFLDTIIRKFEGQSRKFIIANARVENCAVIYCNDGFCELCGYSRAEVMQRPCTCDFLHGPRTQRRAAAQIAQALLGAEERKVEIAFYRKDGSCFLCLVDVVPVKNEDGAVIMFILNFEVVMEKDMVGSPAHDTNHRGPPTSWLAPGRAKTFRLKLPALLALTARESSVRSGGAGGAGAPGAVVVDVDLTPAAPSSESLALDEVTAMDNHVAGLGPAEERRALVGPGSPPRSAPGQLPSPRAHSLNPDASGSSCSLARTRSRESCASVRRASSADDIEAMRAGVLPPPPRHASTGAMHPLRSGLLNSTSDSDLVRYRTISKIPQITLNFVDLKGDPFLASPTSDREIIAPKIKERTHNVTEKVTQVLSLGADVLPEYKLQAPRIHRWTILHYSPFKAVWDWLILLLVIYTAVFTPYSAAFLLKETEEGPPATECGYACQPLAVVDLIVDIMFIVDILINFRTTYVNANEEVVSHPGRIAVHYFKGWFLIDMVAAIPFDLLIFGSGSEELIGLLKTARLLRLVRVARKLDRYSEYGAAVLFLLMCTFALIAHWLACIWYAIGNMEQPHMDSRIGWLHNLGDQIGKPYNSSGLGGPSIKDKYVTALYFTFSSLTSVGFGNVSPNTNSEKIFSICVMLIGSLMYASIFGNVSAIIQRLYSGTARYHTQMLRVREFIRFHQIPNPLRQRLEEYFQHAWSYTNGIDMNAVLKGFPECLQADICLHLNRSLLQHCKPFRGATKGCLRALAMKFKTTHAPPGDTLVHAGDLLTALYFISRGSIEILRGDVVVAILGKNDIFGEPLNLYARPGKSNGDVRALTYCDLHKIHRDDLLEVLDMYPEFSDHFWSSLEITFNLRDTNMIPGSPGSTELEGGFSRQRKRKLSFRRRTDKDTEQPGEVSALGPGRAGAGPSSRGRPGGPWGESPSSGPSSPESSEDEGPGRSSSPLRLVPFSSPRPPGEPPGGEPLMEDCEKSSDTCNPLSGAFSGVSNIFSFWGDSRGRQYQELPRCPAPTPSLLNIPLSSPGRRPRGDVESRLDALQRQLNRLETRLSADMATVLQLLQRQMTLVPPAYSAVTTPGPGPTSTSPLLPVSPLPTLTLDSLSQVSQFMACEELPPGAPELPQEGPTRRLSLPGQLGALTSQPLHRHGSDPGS
row,Structure (SMILES),"hERG current change (%, negative = inhibition) at 10uM [%]"
1,COC(=O)c1ccc2c(=O)n(CCCCCC(=O)NCc3ccc4c(c3)OCO4)c(=O)[nH]c2c1,-31.7
2,CCN(CC)C(=O)C1CCCN(c2ccc([N+](=O)[O-])cc2[N+](=O)[O-])C1 (stereo not shown),-38.3
3,COc1ccc(/C=C/CN2CCC(n3nccc3NC(=O)C3CCCC3)CC2)cc1,-88.6
4,CCCCCCSc1ccc([C@@H]2[C@H]3C(=O)N(C)C(=O)[C@H]3[C@]3(C(=O)OC)CCCCN23)cc1.O=C(O)C(F)(F)F,-10.9
5,CC(NC(=O)COc1ccccc1)C(=O)NC1=NCCS1 (stereo not shown),0.963
6,COc1ccc(S(=O)(=O)NCCc2cc3ccc(C)c(C)c3[nH]c2=O)cc1,17.2
7,Cc1ccc(S(=O)(=O)N2CCC(=O)N(C(COCc3ccccc3)C(C)C)CC2)cc1 (stereo not shown),-23.2
8,CCCN1C(=O)/C(=c2\sc3nc(=O)c(Cc4ccc(C)cc4)nn3c2=O)c2ccccc21,21.2
9,Cc1ccccc1Nc1nc(NCc2ccco2)c2ccccc2n1.Cl,-63.6
10,Cc1ccc(C(C)C)c(OCCOCCN2CCNCC2)c1.O=C(O)C(=O)O,-3.95
11,CCOc1ccc(NC(=O)CN(C)C(=O)c2ccc(N3CCCCCC3)c([N+](=O)[O-])c2)cc1OCC,3.4
12,Fc1ccc(-c2[nH]ncc2CN2CCN(c3ccc(F)cc3)CC2)cc1,-44.5
13,N#CC(Cc1ccc(OC(F)F)cc1)c1nc2ccccc2[nH]1 (stereo not shown),-70.1
14,FC(F)Oc1ccccc1/C=N/Nc1nc2ccccc2o1,33.5
15,O=C(O)CCC(=O)N1CCN(c2ncccc2C(F)(F)F)CC1,9.74
16,CS(=O)(=O)c1ccc2nnn(OCC(=O)Nc3ccc(Br)cc3Br)c2c1,7.34
17,CCN(Cc1ccc(NC(C)=O)cc1)CC1CCCN(CCc2cccc(OC)c2)C1 (stereo not shown),-30.3
18,CC(NC(=O)c1cccs1)C(c1cccs1)N1CCN(Cc2ccccc2)CC1 (stereo not shown),-72.7
19,Cc1ccc(NC(=O)c2sc(N)nc2-c2ccc([N+](=O)[O-])cc2)cc1C,8.18
20,O=C(Nc1ccccc1-c1ccccc1)NC1CC2CCCC(C1)N2CCc1ccccc1 (stereo not shown),-53.3
21,CCCn1c(SCC(=O)Nc2nonc2C)nnc1-c1ccoc1C,-8.43
22,CCCn1cc(CN2CCCC(C(=O)c3cccc(OC)c3)C2)c(C)n1 (stereo not shown),-51

row,Structure (SMILES),"hERG current change (%, negative = inhibition) at 10uM [%]"
1,CC(C)CCN1C(Nc2ccccc2)=NC[C@@H]1Cc1ccccc1,-47.9
2,Cc1cc(C)cc(NC(=O)C2C3C=CC4(O3)C2C(=O)N(CCN2CCCCC2)C4C(=O)NC2CCCCC2)c1 (stereo not shown),-40.3
3,COc1ccc(CN2CCNC(=O)C2CC(=O)NCCCn2nnc3ccccc32)cc1C (stereo not shown),-2.87
4,COc1cc(/C=C/c2ccc(O)cc2)cc(OC)c1,-2.2
5,CC1=CSC2=NC(C(F)(F)F)(C(F)(F)F)NC(=O)N12,-1.5
6,CC1CC(C)CN(CCOCCSc2ccccc2)C1.O=C(O)C(=O)O (stereo not shown),-45.1
7,CC(=O)Nc1ccc(CN2CCN(c3cccc(C(F)(F)F)c3)CC2)cc1,-38
8,Cc1nc2c(C)cccn2c1/C(O)=C1\C(=O)C(=O)N(CCN(C)C)C1c1ccncc1 (stereo not shown),4.49
9,CSc1ccc(CNCC(O)c2ccccc2)cc1.Cl (stereo not shown),-55
10,COCCNC(=O)C1CC2Cn3c(nc4cc(C)c(C)cc43)C2N1C (stereo not shown),8.23
11,Cc1ccnc(N2CCC(C(=O)NCc3ccc(F)cc3)CC2)n1,-12
12,COCC(=O)N1CCCC(C(=O)c2ccc(-c3ccccc3)c(F)c2)C1 (stereo not shown),-23.3
13,O=C(CSc1nnnn1-c1ccc2c(c1)OCCO2)N1CCN(C(=O)c2ccco2)CC1,-16.6
14,CC(Oc1ccc(Br)cc1)C(=O)NC1CCN(Cc2ccccc2)CC1 (stereo not shown),-80.4
15,Cc1ccc(N(CC(O)CN2C(=O)NC(C)(C)C2=O)S(=O)(=O)c2ccc([N+](=O)[O-])cc2)cc1 (stereo not shown),-32.7
16,O=C(CN1CCN(C(=O)c2ccccc2)CC1)Nc1ccc(Cl)cc1F,-71
17,O=C(CCc1nnc2n(Cc3ccccc3)c(=O)c3ccccc3n12)NCCN1CCOCC1,-1.06
18,Fc1cc(F)c2nc(Nc3nc4cc5c(cc4s3)OCO5)sc2c1,15.2
19,CCn1c(=O)cc(SCC(=O)NCCCN2CCN(c3ccc(F)cc3)CC2)c2ccccc21,-46
20,Oc1ccc(/C=N/NC(=S)Nc2cccnc2)c(O)c1,17.5
21,CCOc1cccc2sc(N(CCCN(C)C)C(=O)c3ccc(C(=O)c4ccccc4)cc3)nc12.Cl,-72.1
22,COc1cc(OC)c(/C=N/n2c(C3CCCCC3)n[nH]c2=S)c(OC)c1,22.6

row,Structure (SMILES),"hERG current change (%, negative = inhibition) at 10uM [%]"
1,O=C(Oc1cccc(-n2cnnn2)c1)c1ccco1,6.57
2,O=C(CN1C(=O)COc2ccc(S(=O)(=O)N3CCOCC3)cc21)NCc1ccccn1,-1.38
3,CCN(C(=O)Nc1ccccc1)c1ccccc1,4.25
4,O=C(NCCc1ccccc1)C1CCC(=O)N(Cc2cccc(C(F)(F)F)c2)C1 (stereo not shown),-14.2
5,Cc1ccsc1C(=O)C1CCCN(Cc2cc3ccccc3o2)C1 (stereo not shown),-23.7
6,CCN(CC)c1ccc(/C=N/NC(=O)c2ccc3nc[nH]c3c2)cc1,-22
7,COc1ccccc1OCCCCCCN1CCN(C)CC1.O=C(O)C(=O)O,-5.83
8,CN1CCN(CCCNC(=O)CCc2nnc3n(Cc4ccccc4Cl)c(=O)c4ccccc4n23)CC1,5.29
9,CCOC(=O)CNC(=O)CNC(=O)c1nn(-c2ccc(OC)c(Cl)c2)c(=O)c2ccccc12,2.21
10,CCOC(=O)CC(NC(=O)c1cc2cccc(OC)c2oc1=O)c1ccc(OC)cc1 (stereo not shown),-5.76
11,O=C(NC(=S)Nc1ccc(-c2nc3ncccc3o2)cc1)c1ccccc1F,14.5
12,CCCc1nc2ccccc2c(C(=O)O)c1CC,1.82
13,CN(CCOc1ccc(Cl)cc1)Cc1cccc(S(=O)(=O)N(C)C)c1,-56.5
14,c1ccc(CC2CCN(Cc3nc(-c4ccccc4)no3)CC2)cc1,-8.93
15,Cl.Fc1ccc(C(c2nnnn2C2CCCC2)N2CCN(Cc3ccncc3)CC2)cc1 (stereo not shown),-24.8
16,CCCCOC(=O)C1=C(C)Nc2ncnn2C1c1ccc(OC)c(OC)c1OC (stereo not shown),-18.3
17,COc1ccc(-c2cc(C)no2)cc1S(=O)(=O)NCC1CCN(Cc2cc(C)ccc2C)CC1,-72
18,COc1ccc(OCCC(=O)OCC(=O)NC(=O)NC2CCCCC2)cc1,13.2
19,CC(C)n1cc(CN2CCC(n3nccc3NC(=O)Cc3ccccc3)CC2)cn1,7.82
20,Clc1ccc(OCCCN2CCCC2)cc1Cl.O=C(O)C(=O)O,-67.7
21,Cc1ccccc1OCC(=O)O/N=C(\N)Cc1cccs1,5.34
22,COc1ccc(C(=O)NCCN2C(=O)S/C(=C\c3cccnc3)C2=O)c(OC)c1OC,-9.86

row,Structure (SMILES),"hERG current change (%, negative = inhibition) at 10uM [%]"
1,CCN(CC(=O)NCc1ccc(F)cc1)C(=O)CN1CCN(c2cc(Cl)ccc2C)CC1,-73.1
2,O=C(COC(=O)c1ccccc1N1C(=O)C2C3CCC(C3)C2C1=O)c1ccccc1 (stereo not shown),1.28
3,COc1ccc(S(=O)(=O)N2CCC(C(=O)NCc3cccc(OC)c3)CC2)cc1,-17.4
4,COc1ccc(-c2nc3ccc(N4CCN(C)CC4)cc3c(=O)[nH]2)cc1,8.45
5,Fc1ccc(C2c3[nH]c4ccccc4c3CCN2Cc2cccn2-c2ncccn2)cc1 (stereo not shown),-52.2
6,CC1(c2ccc(OC(F)F)cc2)NC(=O)N(CC(=O)Nc2ccc(S(N)(=O)=O)cc2)C1=O (stereo not shown),1.64
7,CCOC(=O)C1(CCOC)CCN(Cc2ccc3nonc3c2)CC1,-10.5
8,CCn1cc(C(=O)N2CCN(c3ccccn3)CC2)c2cc(OC)c(OC)cc2c1=O,-14.4
9,O=C(CS(=O)(=O)c1cn(CC(=O)N2CCOCC2)c2ccccc12)Nc1ccccc1,8.09
10,CC1CC1C(=O)OCC(=O)Nc1ccc2[nH]c(=O)[nH]c2c1 (stereo not shown),2.94
11,CC1CCCCC1NC(=O)COc1ncnc2sccc12 (stereo not shown),3.61
12,CCCCCn1c(CN2CCCCC2CC)nc2c1c(=O)n(C)c(=O)n2C (stereo not shown),-44.7
13,O=c1[nH]c(O)c(/C=C2\C=Nc3ccccc32)[nH]1,20.9
14,CC1(C)CC(=O)C(C=NC2CCCCC2)=C(O)C1,-10.2
15,O=C1OC/C(=C(/O)c2ccc(Cl)cc2)C1=O,17
16,COc1cc(C(=O)N2CCN(c3ccccc3OC)CC2)c([N+](=O)[O-])cc1OC,18.5
17,N#Cc1ccccc1OCC(=O)NNC(=O)c1ccncc1,9.65
18,CC(Nc1nc(N2CCNCC2)nc2ccccc12)c1ccccc1 (stereo not shown),-66.2
19,c1ccc(-c2ncc3ccccn23)cc1,-3.24
